Measured values taken from PubChem BioAssay (EPA / NIEHS).
Results filed as inconclusive are left out. The source made the active and inactive calls. The calls were made as follows, unless noted: active = hit-call score of the fitted dose curve at least 0.9, where 1 is the maximum; inactive = score below 0.9.

Columns and labels:
[1] = ATG_PBREM_CIS: Attagene CIS-FACTORIAL HepG2 Assay for human Phenobarbital-responsive Enhancer Module (PBREM) (AID 2282955); conditions: HepG2 PBREM cis-reporter, Attagene multiplexed transcription; actives raise or lower the signal
Outline: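 After a 24 h incubation with test chemical, transfected HepG2 cells yield total RNA; reporter-specific RT-PCR products are fluorescently labelled, HpaI-digested and resolved by capillary electrophoresis against ROX size standards.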

[2] = target: Paired box protein Pax-6 (Homo sapiens) (UniProt P26367); experiment: ATG_Pax6_CIS: Attagene CIS-FACTORIAL HepG2 Assay for human Paired Box 6 (PAX6) (AID 2282956); conditions: HepG2 CIS-FACTORIAL PAX6 reporter transcription, RNA readout; actives raise or lower the signal
Outline: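 HepG2 cells transiently transfected with cis-promoter-driven multiplexed reporter units sensing endogenous transcription factor activity; 24 h chemical exposure. Reporter mRNA quantified by RT-PCR, 6-FAM labelling, HpaI digestion and capillary electrophoresis; bidirectional fit versus DMSO baseline.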

[3] = ATG_PXRE_CIS: Attagene CIS-FACTORIAL HepG2 Assay for human Pregnane X Receptor Element (PXRE) (AID 2282957); conditions: HepG2 Attagene CIS-FACTORIAL PXRE reporter, mRNA; actives raise or lower the signal
Outline: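 HepG2 cells transiently transfected with cis-element-driven multiplexed reporter units; after 24 h chemical exposure, reporter mRNA measured by RT-PCR, 6-FAM labelling, HpaI digestion and capillary electrophoresis. Bidirectional fitting relative to DMSO.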

[4] = ATG_Sox_CIS: Attagene CIS-FACTORIAL HepG2 Assay for human SRY-box transcription factor (SOX) (AID 2282960); conditions: HepG2 Attagene cis-factorial SOX reporter, mRNA; actives raise or lower the signal
Outline: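 After 24 h of chemical treatment, transfected HepG2 reporter cells are lysed for total RNA. Transcript levels come from RT-PCR with labelled primer extension and capillary electrophoresis, analysed bidirectionally versus DMSO.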

[5] = target: Transcription factor Sp1 (Homo sapiens) (UniProt P08047); experiment: ATG_Sp1_CIS: Attagene CIS-FACTORIAL HepG2 Assay for human Specificity Protein 1 (Sp1) (AID 2282961); conditions: HepG2 Sp1 cis-reporter transcription, actives raise or lower the signal
Outline: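 Sp1-driven reporter mRNA, read as capillary electrophoresis fluorescence after RT-PCR, in transiently transfected HepG2 cells dosed for 24 h; signal change in either direction relative to DMSO.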

[6] = ATG_SREBP_CIS: Attagene CIS-FACTORIAL HepG2 Assay for human Sterol Regulatory Element Binding (SREBP) (AID 2282962); conditions: HepG2 Attagene cis-factorial SREBP reporter, mRNA; actives raise or lower the signal
Outline: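 HepG2 cells transiently transfected with multiplexed cis-promoter reporter units sensing endogenous transcription factors; reporter mRNA measured 24 h after dosing by RT-PCR, 6-FAM labeling, HpaI digestion and capillary electrophoresis. Bidirectional fit versus DMSO.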

[7] = target: Signal transducer and activator of transcription 3 (Homo sapiens) (UniProt P40763); experiment: ATG_STAT3_CIS: Attagene CIS-FACTORIAL HepG2 Assay for human Signal Transducer and Activator of Transcription 3 (STAT3) (AID 2282963); conditions: HepG2, Attagene cis-factorial STAT3 reporter transcription; actives raise or lower the signal
Outline: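 Endogenous STAT3-responsive cis-element activity was read in transiently transfected HepG2 cells after 24 h treatment. Reporter transcripts were quantified via RT-PCR and capillary electrophoresis, with DMSO as negative control and bidirectional curve fitting.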

[8] = ATG_TA_CIS: Attagene CIS-FACTORIAL HepG2 Assay for human TA Basal Promoter (AID 2282964); conditions: HepG2 Attagene CIS-factorial TA basal promoter reporter; actives raise or lower the signal
Outline: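 Transient MRTU transfection of HepG2 preceded 24 h compound exposure. Reporter mRNA levels were then read by RT-PCR with capillary electrophoresis, and this background-control endpoint was fitted bidirectionally to DMSO.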

[9] = ATG_TCF_b_cat_CIS: Attagene CIS-FACTORIAL HepG2 Assay for human T-Cell-Factor with beta-catenin (TCF/b-cat) (AID 2282965); conditions: HepG2 TCF/beta-catenin cis-reporter transcription, actives raise or lower the signal
Outline: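 Measured: reporter mRNA in HepG2 transiently transfected with cis-promoter reporter units, 24 h after chemical addition. Fitting was bidirectional, DMSO as negative control.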

[10] = ATG_TAL_CIS: Attagene CIS-FACTORIAL HepG2 Assay for human TAL Basal Promoter (AID 2282966); conditions: HepG2 Attagene cis-factorial TAL promoter reporter; actives raise or lower the signal;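 also: background control endpoint measuring basal TAL promoter reporter mRNA not a specific factor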
Outline: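 HepG2 cells transiently transfected with multiplexed cis-promoter reporter units, dosed 24 h. Reporter mRNA quantified by RT-PCR, 6-FAM labelling, HpaI digestion and capillary electrophoresis; TAL basal promoter serves as background control, fitted bidirectionally versus DMSO.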

[11] = ATG_VDRE_CIS: Attagene CIS-FACTORIAL HepG2 Assay for human Vitamin D Receptor Element (VDRE) (AID 2282968); conditions: HepG2 VDRE cis-reporter transcription, actives raise or lower the signal
Outline: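 Reporter mRNA induction, quantified by capillary electrophoresis of fluorescently labelled RT-PCR products, was read 24 h after dosing HepG2 cells carrying transiently transfected cis-regulated reporter units; gain or loss relative to DMSO.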

[12] = target: Estrogen receptor (Homo sapiens) (UniProt P03372); experiment: ATG_ERa_TRANS: Attagene TRANS-FACTORIAL HepG2 Assay for human Estrogen Receptor alpha (ERa) (AID 2282970; active = hit-call score of the fitted dose curve at least 0.9, where 1 is the maximum); conditions: HepG2 Attagene TRANS ERa GAL4 reporter, mRNA
Outline: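 HepG2 cells transiently transfected with multiplexed GAL4-UAS reporter units read out chimeric NR-Gal4 activity. After 24 h compound exposure, reporter mRNA was quantified by RT-PCR, 6-FAM labeling, HpaI digestion and capillary electrophoresis, relative to DMSO.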

[13] = target: Steroid hormone receptor ERR1 (Homo sapiens) (UniProt P11474); experiment: ATG_ERRa_TRANS: Attagene TRANS-FACTORIAL HepG2 Assay for human Estrogen-Related Receptor alpha (ERRa) (AID 2282971; active = hit-call score of the fitted dose curve at least 0.9, where 1 is the maximum); conditions: HepG2 Attagene TRANS reporter, ERRa transactivation
Outline: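 HepG2 cells transiently transfected with GAL4-UAS reporter units and chimeric NR-Gal4 constructs; after 24 hour compound incubation, reporter mRNA quantified by RT-PCR, fluorescent labelling and capillary electrophoresis, gain of signal versus DMSO.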

[14] = ATG_TGFb_CIS: Attagene CIS-FACTORIAL HepG2 Assay for human Transforming Growth Factor (TGF) (AID 2282967); conditions: HepG2 Attagene CIS TGFb reporter, mRNA transcription; actives raise or lower the signal
Outline: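 After a 24-hour incubation with compound, transfected HepG2 cells were lysed for RNA; reporter cDNA was amplified, fluorescently end-labeled and separated by CE. DMSO served as baseline for bidirectional fits.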

[15] = target: Nuclear receptor subfamily 1 group I member 3 (Homo sapiens) (UniProt Q14994); experiment: ATG_CAR_TRANS: Attagene TRANS-FACTORIAL HepG2 Assay for human Constitutive Androstane Receptor (CAR) (AID 2282969; active = hit-call score of the fitted dose curve at least 0.9, where 1 is the maximum;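 also: activators raise reporter mRNA above DMSO so AC50 marks induction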); conditions: HepG2 Attagene TRANS-FACTORIAL CAR reporter
Outline: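 Readout is reporter mRNA induction, quantified by fluorescent primer extension and capillary electrophoresis after RT-PCR. Cells were HepG2 transiently carrying chimeric NR-Gal4 constructs with GAL4-UAS reporters, treated for 24 h; activity scored upward from DMSO.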

[16] = target: X-box-binding protein 1 (Homo sapiens) (UniProt P17861); experiment: ATG_Xbp1_CIS: Attagene CIS-FACTORIAL HepG2 Assay for human X-box Binding Protein 1 (XBP1) (AID 2282972); conditions: HepG2 XBP1 cis-element reporter, Attagene multiplex; actives raise or lower the signal
Outline: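 HepG2 cells transiently transfected with multiple cis-element reporter units report endogenous TF activity; 24 h exposure, then reporter mRNA measured by RT-PCR, 6-FAM labelling, HpaI digestion and capillary electrophoresis. Bidirectional fitting versus DMSO.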

[17] = ATG_M_19_TRANS: Attagene TRANS-FACTORIAL HepG2 Assay for M19 Transcription Factor (Internal Marker) (AID 2282974; active = hit-call score of the fitted dose curve at least 0.9, where 1 is the maximum); conditions: HepG2 Attagene TRANS-FACTORIAL M19 internal marker reporter
Outline: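 Measured here: internal-marker reporter transcript from HepG2 cells transfected with MRTUs, harvested at 24 h. cDNA PCR products were 6-FAM labelled by primer extension, cut with HpaI for 2 h at 37 C, and resolved by CE.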

[18] = ATG_GAL4_TRANS: Attagene TRANS-FACTORIAL HepG2 Assay for GAL4 (Internal Marker) (AID 2282976; active = hit-call score of the fitted dose curve at least 0.9, where 1 is the maximum); conditions: HepG2 Attagene TRANS GAL4 internal marker reporter
Outline: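 Background-control readout: GAL4-UAS reporter transcript in transiently transfected HepG2 cells after 24 h compound exposure. Measured by RT-PCR, 6-FAM primer extension, HpaI digest and capillary electrophoresis; gain-of-signal fit versus DMSO.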

[19] = ATG_RORE_CIS: Attagene CIS-FACTORIAL HepG2 Assay for human RAR-related Orphan Receptor Element (RORE) (AID 2282959); conditions: HepG2 Attagene cis-factorial RORE reporter, mRNA; actives raise or lower the signal
Outline: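 Fluorescence intensity of reporter-specific cDNA fragments, separated by capillary electrophoresis, gives the signal. Source: HepG2 liver cells transiently transfected with cis-element reporters and exposed 24 h; DMSO-normalized bidirectional fit.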

Measured: AC50

Sequence of Nuclear receptor subfamily 1 group I member 3 (Homo sapiens) (Q14994 whole entry, looked up, the tested form may be a part): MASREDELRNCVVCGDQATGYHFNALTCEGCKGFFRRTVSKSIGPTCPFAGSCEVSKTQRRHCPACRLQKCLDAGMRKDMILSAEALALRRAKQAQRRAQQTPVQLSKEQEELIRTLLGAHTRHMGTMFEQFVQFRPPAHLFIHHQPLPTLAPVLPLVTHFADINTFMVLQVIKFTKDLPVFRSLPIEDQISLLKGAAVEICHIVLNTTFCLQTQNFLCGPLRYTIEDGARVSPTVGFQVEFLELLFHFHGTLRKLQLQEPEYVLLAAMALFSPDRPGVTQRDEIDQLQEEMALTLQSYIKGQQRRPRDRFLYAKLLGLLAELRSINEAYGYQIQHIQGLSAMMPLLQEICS
Sequence of Estrogen receptor (Homo sapiens) (P03372 whole entry, looked up, the tested form may be a part): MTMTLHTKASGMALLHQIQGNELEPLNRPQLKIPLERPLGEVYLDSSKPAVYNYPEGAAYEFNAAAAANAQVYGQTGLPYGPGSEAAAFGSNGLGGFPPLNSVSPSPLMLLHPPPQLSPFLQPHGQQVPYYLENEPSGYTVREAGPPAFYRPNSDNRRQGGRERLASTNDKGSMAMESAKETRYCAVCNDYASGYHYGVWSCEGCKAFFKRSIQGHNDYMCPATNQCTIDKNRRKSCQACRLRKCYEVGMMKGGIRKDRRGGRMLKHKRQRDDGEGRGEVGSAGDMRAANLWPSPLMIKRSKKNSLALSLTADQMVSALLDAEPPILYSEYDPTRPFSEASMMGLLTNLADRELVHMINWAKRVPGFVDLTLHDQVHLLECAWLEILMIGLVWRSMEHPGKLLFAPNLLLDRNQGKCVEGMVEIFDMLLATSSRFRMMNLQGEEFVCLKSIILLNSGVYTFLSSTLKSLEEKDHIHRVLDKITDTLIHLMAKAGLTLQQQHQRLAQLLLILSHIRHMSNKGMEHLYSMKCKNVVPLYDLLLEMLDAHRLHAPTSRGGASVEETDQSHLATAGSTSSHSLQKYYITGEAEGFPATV
Sequence of Signal transducer and activator of transcription 3 (Homo sapiens) (P40763 whole entry, looked up): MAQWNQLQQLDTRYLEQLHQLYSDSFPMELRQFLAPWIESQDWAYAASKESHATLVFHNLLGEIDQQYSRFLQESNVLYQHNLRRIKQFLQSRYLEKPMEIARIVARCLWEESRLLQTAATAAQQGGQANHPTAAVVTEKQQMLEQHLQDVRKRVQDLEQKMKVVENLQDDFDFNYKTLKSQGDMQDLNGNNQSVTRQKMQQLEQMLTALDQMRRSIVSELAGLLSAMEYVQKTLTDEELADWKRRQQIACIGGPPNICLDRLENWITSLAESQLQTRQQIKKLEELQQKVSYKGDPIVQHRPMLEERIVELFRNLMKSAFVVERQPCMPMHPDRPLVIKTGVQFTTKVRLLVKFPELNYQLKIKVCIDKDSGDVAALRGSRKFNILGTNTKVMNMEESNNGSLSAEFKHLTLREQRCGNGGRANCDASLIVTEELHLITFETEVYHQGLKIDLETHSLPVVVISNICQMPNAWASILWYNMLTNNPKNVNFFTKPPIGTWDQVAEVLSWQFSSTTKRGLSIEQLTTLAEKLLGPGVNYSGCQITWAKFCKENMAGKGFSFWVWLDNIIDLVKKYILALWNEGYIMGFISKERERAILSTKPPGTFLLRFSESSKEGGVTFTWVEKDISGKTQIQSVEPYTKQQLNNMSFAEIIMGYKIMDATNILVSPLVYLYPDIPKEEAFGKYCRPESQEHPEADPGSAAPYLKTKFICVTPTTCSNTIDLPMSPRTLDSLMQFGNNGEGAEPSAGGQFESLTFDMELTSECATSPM
Sequence of Steroid hormone receptor ERR1 (Homo sapiens) (P11474 whole entry, looked up, the tested form may be a part): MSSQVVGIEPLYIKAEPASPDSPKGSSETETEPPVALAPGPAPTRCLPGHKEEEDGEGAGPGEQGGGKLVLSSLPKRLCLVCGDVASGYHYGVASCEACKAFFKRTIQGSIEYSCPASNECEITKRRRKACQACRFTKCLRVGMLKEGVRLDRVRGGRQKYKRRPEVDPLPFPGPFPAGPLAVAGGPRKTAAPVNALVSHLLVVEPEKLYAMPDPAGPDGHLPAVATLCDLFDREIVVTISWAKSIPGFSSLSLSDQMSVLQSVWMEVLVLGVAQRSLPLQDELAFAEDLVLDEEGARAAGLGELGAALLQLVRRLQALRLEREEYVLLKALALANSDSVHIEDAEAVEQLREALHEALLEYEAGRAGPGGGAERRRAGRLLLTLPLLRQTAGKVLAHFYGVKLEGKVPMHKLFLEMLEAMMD
Sequence of Transcription factor Sp1 (Homo sapiens) (P08047 whole entry, looked up): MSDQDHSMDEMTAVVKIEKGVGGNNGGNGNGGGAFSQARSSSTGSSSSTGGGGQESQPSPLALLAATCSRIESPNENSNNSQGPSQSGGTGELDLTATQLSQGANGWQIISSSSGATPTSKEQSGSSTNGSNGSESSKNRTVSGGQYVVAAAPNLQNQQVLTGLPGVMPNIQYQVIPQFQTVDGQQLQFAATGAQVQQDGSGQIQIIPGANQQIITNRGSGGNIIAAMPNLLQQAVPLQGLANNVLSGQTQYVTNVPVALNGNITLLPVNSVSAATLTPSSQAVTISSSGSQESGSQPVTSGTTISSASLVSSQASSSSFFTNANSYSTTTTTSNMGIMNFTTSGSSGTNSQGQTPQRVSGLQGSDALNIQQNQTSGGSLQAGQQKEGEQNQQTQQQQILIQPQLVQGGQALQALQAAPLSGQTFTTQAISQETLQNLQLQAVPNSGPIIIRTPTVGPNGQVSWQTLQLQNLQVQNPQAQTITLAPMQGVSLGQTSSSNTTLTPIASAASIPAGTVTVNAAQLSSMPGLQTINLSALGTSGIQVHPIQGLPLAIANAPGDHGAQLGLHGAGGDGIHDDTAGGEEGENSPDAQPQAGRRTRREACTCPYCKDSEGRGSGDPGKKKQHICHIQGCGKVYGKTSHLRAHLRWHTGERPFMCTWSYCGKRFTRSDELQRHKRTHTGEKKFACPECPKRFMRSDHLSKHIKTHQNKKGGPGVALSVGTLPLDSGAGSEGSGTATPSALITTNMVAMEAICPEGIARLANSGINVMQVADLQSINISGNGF
Sequence of X-box-binding protein 1 (Homo sapiens) (P17861 whole entry, looked up): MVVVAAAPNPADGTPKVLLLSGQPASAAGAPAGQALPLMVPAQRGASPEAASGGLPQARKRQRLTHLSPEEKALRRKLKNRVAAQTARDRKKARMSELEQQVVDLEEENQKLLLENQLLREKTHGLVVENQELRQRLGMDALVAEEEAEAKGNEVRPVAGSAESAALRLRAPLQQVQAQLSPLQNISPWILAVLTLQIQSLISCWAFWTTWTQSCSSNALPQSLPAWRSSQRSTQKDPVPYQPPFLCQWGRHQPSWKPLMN
Sequence of Paired box protein Pax-6 (Homo sapiens) (P26367 whole entry, looked up): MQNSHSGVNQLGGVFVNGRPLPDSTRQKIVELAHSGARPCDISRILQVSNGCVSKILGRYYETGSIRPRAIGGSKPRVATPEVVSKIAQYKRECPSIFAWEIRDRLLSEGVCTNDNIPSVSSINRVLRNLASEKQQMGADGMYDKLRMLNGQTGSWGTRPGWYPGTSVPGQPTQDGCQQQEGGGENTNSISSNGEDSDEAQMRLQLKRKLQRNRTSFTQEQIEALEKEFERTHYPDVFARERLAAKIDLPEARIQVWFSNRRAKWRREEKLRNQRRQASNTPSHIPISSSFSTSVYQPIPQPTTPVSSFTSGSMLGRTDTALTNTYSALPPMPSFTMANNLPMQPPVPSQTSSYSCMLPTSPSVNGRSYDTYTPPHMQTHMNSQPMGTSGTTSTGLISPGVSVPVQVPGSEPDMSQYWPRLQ

C1COCO1
not listed: [14] | [15] | [16] | [17] | [18] | [19]
inactive: all other assays above

CC1=CCC(=C(C)C)CC1
active: [3] 5.48 µM | [12] 33.3 µM
not listed: [10] | [11] | [13] | [19]
inactive: all other assays above

CCCC1CCC(=O)CC1
active: [3] 27.6 µM
not listed: [8] | [13] | [15] | [18]
inactive: all other assays above

C[C@H](CCC(=O)O)[C@H]1CC[C@H]2[C@@H]3CC[C@@H]4C[C@H](O)CC[C@]4(C)[C@H]3CC[C@]12C
active: [2] 27.5 µM | [3] 3.75 µM | [5] 168 µM | [8] 25.3 µM | [9] 35.1 µM | [11] 17.7 µM | [12] 26.3 µM
inactive: [1] | [19] | [4] | [6] | [7] | [15] | [16]

CC1=CC(C)C(C=O)C(C)C1 (stereo unspecified) (tested in a mixture with another compound)
active: [3] 15.9 µM | [11] 28.8 µM
not listed: [8] | [13] | [17] | [18]
inactive: all other assays above

CC(CO)c1ccccc1 (stereo unspecified)
not listed: [11] | [13] | [19]
inactive: all other assays above

N=C1N=C(N)c2ccccc21
active: [12] 100 µM
not listed: [11] | [13] | [18] | [19]
inactive: all other assays above

NC(N)=S
not listed: [10] | [12] | [13] | [15] | [17]
inactive: all other assays above

COc1ccc(C(C)=O)cc1
not listed: [8] | [13] | [18]
inactive: all other assays above

CC1=CCC(C(C)C)=CC1
not listed: [11] | [12] | [13] | [18] | [19]
inactive: all other assays above

CCCCCCCCCO
not listed: [8] | [10] | [14] | [15]
inactive: all other assays above

C=COCC1CCC(COC=C)CC1 (stereo unspecified)
not listed: [8] | [13]
inactive: all other assays above

COc1ccc2[nH]cc(CCNC(C)=O)c2c1
not listed: [10] | [13] | [15] | [17]
inactive: all other assays above

CC=CC(=O)C1=C(C)C=CCC1(C)C
active: [3] 55.4 µM
not listed: [10] | [12]
inactive: all other assays above
